Data published in PubChem BioAssay.
Active and inactive are the calls of the source.

Key:
[1] = binders of probe aFSTL3 on microarray, primary screen, stem cell growth factor project, biochemical, small-molecule microarray, fluorescence 635/667 (AID 1064); details: higher = more signal;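 also: measures binding of the biotinylated anti-FSTL3 antibody to printed compounds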
[2] = binders from COS7 lysate, DM2A8 probe, primary screen, torsin A project, cell lysate, small-molecule microarray, fluorescence 635/667 (AID 1065); details: higher = more signal, COS7 lysate expressing mutant human TOR1A
[3] = binders of probe aFGF2 on microarray, primary screen, stem cell growth factor project, biochemical, small-molecule microarray, fluorescence 635/667 (AID 1067); details: higher = more signal;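 also: measures binding of biotinylated aFGF2 protein to printed compounds on slides; z-score merges feature fluorescence and signal-to-noise across triplicate slides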
[4] = binders of probe aFGF10 on microarray, primary screen, stem cell growth factor project, biochemical, small-molecule microarray, fluorescence 635/667 (AID 1071); details: higher = more signal;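 also: score merges 667 nm spot intensity and signal to noise from triplicate slides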
[5] = target: Neurogenic locus notch homolog protein 2 (Homo sapiens) (UniProt Q04721); assay: Notch2 binders on small-molecule microarrays, primary screen, biochemical, small-molecule microarray, 635 nm fluorescence, stem cell growth factors (AID 1073); details: Notch2 binding, higher = more signal
[6] = target: Pro-neuregulin-1, membrane-bound isoform (Homo sapiens) (UniProt Q02297); assay: NRG1 binders on small-molecule microarrays, primary screen, psychiatric disease protein project, biochemical, small-molecule microarray, fluorescence 635/667 (AID 1075); details: NRG1 binding, 635 nm fluorescence, higher = more signal;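 also: score combines 667 nm spot fluorescence with signal to noise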
[7] = system: Neuregulin-1 EGF-like domain; assay: binders of neuregulin-1 EGF-like domain, primary screen, biochemical, small-molecule microarray, 635 nm fluorescence (AID 1081); details: small-molecule microarray binding, higher = more signal;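 also: binding of the protein to compounds printed on small-molecule microarray slides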
[8] = FRG1 promoter luciferase signal modulators, primary screen, FRG1 inhibition for FSHD, cell-based, C2C12 myotubes, firefly/Renilla luciferase, luminescence (AID 1084); details: higher = more signal, called active from +8 up or from −8 down
[9] = binders of probe aFST on microarray, primary screen, stem cell growth factor project, biochemical, small-molecule microarray, fluorescence 635/667 (AID 1086); details: higher = more signal;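 also: score merges 667 nm fluorescence with signal-to-noise of each printed compound spot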
[10] = binders of probe aHhip on microarray, primary screen, stem cell growth factor project, biochemical, small-molecule microarray, fluorescence 635/667 (AID 1087); details: higher = more signal;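 also: score merges spot fluorescence at 667nm with spot signal to noise ratio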
[11] = system: PRMT1 (protein arginine N-methyltransferase 1); assay: PRMT1 binders on small-molecule microarrays, primary screen, biochemical, small-molecule microarray, 635 nm fluorescence (AID 1088); details: small-molecule microarray binding, higher = more signal;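 also: binding of Prmt1 protein to compounds spotted on small-molecule microarray slides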
[12] = yeast growth modulation, basal conditions, primary screen, YJM789 clinical isolate, OD600, 24 h (AID 1089);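 also: growth of clinical yeast isolate S. cerevisiae YJM 789 seeded 1000 cells per well; test concentration not given here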; details: S. cerevisiae YJM789 growth, higher = more signal, called active from +8 up or from −8 down
[13] = fission yeast growth modulation, primary screen, strain 972, OD600, 24 h, no modulator (AID 1090);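 also: basal condition with compound alone and no growth modifier present; test concentration not given here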; details: S. pombe 972 growth, higher = more signal, called active from +8 up or from −8 down
[14] = S. cerevisiae growth modulation with rapamycin, primary screen, strain BY4716, OD600, 96 h (AID 1091); details: higher = more signal, called active from +8 up or from −8 down; also: test concentration not given here
[15] = target: Torsin-1A-interacting protein 2 (Homo sapiens) (UniProt Q8NFQ8); assay: LULL1 binders on small-molecule microarray, primary screen, cell lysate, human LULL1 lysate, 635/667 nm fluorescence (AID 1092); details: hLULL1 lysate binding, 635 nm fluorescence, higher = more signal;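 also: probe is lysate of COS7 cells overexpressing human LULL1; score merges per-feature 667 nm fluorescence with signal-to-noise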
[16] = E. coli growth modulation, two-sided OD650, primary screen, E. coli filamentation project, strain DRC41, 24 h (AID 1093); details: OD650, 24 h, higher = more signal, called active from +8 up or from −8 down;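 also: MC1000 strain lacking acrAB efflux and sulA so SOS filamentation is blocked; test concentration not given here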
[17] = small-molecule microarray binders of probe aLefty2, primary screen, biochemical, biotinylated probe, 635/667 nm fluorescence (AID 1094); details: higher = more signal;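 also: score merges spot fluorescence near 667 nm with spot signal-to-noise ratio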
[18] = system: Noggin (protein binding on small-molecule microarray); assay: Noggin binders on small-molecule microarray, primary screen, biochemical, 635/667 nm fluorescence (AID 1095); details: 635 nm fluorescence, higher = more signal;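 also: score merges 667 nm feature fluorescence with signal to noise over triplicate slides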
[19] = target: Neurogenic locus notch homolog protein 3 (Homo sapiens) (UniProt Q9UM47); assay: NOTCH3 binders on small-molecule microarray, primary screen, biochemical, 635/667 nm fluorescence (AID 1096); details: NOTCH3 binding, 635 nm fluorescence, higher = more signal
[20] = small-molecule microarray binders of probe aEGFR, primary screen, biochemical, biotinylated probe, 635/667 nm fluorescence (AID 1097); details: higher = more signal;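 also: probe is a biotinylated anti-EGFR antibody binding compounds printed on slides; score combines fluorescence near 667 nm and signal to noise of each spot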

Neurogenic locus notch homolog protein 2 (Homo sapiens), sequence (Q04721 whole entry, looked up, canonical isoform): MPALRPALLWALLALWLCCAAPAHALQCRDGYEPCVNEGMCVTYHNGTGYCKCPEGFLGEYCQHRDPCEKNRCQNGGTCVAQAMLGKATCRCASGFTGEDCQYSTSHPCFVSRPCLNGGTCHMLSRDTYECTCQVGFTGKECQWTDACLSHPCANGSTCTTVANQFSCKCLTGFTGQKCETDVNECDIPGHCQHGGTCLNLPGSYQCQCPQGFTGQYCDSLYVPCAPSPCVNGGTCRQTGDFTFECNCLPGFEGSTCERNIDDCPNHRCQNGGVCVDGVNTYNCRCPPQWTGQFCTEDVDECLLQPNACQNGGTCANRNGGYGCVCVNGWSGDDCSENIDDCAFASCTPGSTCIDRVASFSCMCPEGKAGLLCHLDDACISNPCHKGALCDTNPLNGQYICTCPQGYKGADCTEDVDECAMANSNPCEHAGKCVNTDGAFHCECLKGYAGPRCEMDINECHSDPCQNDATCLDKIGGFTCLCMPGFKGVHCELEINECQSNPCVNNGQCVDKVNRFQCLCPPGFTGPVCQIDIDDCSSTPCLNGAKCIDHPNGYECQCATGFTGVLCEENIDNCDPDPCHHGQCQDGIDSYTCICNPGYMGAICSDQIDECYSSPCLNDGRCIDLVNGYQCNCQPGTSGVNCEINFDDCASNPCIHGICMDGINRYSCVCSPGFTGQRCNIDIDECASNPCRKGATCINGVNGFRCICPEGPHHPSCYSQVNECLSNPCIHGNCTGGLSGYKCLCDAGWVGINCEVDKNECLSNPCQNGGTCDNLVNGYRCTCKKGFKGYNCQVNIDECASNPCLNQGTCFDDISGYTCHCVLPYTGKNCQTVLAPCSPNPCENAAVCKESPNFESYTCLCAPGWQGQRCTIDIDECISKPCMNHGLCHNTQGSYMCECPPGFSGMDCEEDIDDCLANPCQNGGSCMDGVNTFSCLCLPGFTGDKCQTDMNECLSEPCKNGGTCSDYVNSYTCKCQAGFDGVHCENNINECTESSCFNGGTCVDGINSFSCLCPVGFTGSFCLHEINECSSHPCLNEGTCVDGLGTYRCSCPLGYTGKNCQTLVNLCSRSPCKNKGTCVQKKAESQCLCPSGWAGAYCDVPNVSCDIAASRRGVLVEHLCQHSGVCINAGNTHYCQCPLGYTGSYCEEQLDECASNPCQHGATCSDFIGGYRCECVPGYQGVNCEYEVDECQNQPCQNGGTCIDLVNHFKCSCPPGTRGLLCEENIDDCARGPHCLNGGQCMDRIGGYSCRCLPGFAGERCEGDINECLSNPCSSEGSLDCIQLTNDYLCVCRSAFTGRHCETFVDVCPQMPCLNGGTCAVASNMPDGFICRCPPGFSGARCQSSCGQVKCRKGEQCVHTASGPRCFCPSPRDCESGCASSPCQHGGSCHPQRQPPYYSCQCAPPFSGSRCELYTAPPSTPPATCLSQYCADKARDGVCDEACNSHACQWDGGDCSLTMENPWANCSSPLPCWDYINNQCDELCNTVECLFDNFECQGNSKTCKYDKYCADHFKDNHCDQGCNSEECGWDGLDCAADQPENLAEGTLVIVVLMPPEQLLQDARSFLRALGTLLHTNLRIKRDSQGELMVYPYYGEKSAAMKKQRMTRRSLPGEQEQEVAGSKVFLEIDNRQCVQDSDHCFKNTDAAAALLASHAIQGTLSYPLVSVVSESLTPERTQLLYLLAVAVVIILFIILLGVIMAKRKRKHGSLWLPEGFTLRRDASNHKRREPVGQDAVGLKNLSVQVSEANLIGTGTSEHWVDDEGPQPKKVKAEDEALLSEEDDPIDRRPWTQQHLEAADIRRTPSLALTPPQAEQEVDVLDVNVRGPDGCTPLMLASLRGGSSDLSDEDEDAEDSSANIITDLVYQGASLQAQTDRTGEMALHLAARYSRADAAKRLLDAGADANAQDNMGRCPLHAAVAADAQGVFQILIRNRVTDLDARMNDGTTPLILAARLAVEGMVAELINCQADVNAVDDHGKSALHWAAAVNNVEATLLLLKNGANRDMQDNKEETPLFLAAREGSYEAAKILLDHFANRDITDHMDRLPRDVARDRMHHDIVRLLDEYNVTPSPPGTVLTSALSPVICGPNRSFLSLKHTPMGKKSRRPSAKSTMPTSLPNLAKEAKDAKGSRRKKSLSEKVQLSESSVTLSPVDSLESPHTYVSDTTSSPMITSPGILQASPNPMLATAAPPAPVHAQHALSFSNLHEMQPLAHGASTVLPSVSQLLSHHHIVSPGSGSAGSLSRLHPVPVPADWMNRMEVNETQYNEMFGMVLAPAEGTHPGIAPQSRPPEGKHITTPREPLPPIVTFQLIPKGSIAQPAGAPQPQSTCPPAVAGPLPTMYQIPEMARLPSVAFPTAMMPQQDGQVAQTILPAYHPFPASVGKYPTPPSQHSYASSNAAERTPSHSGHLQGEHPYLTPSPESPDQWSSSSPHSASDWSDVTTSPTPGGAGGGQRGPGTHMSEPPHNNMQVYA
Torsin-1A-interacting protein 2 (Homo sapiens), sequence (Q8NFQ8 whole entry, looked up): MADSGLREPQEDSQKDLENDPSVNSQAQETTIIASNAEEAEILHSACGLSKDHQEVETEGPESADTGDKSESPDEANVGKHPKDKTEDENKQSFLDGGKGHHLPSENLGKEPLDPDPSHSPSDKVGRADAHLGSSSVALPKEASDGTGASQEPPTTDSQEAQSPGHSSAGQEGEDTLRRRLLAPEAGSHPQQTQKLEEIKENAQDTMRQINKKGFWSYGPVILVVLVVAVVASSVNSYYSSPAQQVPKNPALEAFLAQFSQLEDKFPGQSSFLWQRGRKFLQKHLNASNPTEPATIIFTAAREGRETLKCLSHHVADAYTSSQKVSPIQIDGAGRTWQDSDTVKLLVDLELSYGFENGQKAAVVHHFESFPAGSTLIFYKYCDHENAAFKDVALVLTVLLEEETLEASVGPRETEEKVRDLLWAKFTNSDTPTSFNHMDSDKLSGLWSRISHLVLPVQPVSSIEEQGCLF
Pro-neuregulin-1, membrane-bound isoform (Homo sapiens), sequence (Q02297 whole entry, looked up, the tested form may be a part, canonical isoform): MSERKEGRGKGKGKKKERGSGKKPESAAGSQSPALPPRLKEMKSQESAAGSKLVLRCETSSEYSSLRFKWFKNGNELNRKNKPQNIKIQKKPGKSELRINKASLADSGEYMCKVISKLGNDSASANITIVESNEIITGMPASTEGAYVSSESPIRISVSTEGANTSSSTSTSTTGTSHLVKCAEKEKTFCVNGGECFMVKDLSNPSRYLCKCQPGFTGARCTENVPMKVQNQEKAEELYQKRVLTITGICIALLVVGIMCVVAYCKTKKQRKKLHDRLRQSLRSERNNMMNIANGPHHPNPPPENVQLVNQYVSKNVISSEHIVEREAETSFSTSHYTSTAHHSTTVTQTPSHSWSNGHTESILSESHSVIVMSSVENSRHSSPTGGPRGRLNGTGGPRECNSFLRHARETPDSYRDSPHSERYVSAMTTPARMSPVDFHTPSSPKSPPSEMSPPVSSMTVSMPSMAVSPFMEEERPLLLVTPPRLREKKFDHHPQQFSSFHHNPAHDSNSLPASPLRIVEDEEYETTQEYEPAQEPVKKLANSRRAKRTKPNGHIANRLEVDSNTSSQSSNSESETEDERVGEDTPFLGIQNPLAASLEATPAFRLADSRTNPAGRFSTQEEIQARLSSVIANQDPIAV

Compound | composite z-score [1] | composite z-score [2] | composite z-score [3] | composite z-score [4] | composite z-score [5] | composite z-score [6] | composite z-score [7] | z-score [8] | composite z-score [9] | composite z-score [10] | composite z-score [11] | z-score [12] | z-score [13] | z-score [14] | composite z-score [15] | z-score [16] | composite z-score [17] | composite z-score [18] | composite z-score [19] | composite z-score [20]
CC(C)N1C(=O)C[C@@](C(=O)NCCCN(C)C)(c2ccc([N+](=O)[O-])cc2)[C@H]1c1ccc(CO)cc1 | -0.153 | -0.351 | -0.0328 | 0.589 | -0.072 | 0.454 | -0.412 | -0.0382 (inactive) | 0.27 | -0.409 | -0.139 | -0.768 (inactive) | -1.42 (inactive) | -0.525 (inactive) | 0.349 | -1.41 (inactive) | -0.0221 | -0.131 | -0.233 | -0.124
COC(=O)[C@@]1(Cc2ccc(OC)cc2)[C@H]2c3cc(C(=O)N4CCCC4)n(Cc4c(-c5ccccc5)noc4C)c3C[C@H]2CN1C(=O)c1ccccc1 | 0.194 | 0.245 | 0.336 | 0.812 | 1.71 | 1.31 | 1.25 | 0.44 (inactive) | 1.73 | 1.79 | 0.525 | 0.729 (inactive) | 1.32 (inactive) | 1.77 (inactive) | 3.31 | 0.19 (inactive) | 0.422 | 0.658 | 1.04 | 0.374
COCCOC(=O)N1C(=O)[C@@]2(c3cc(C#CC4=CCCCC4)ccc31)[C@H](c1ccccc1OCCO)N1[C@H](c3ccccc3)[C@H](c3ccccc3)OC(=O)[C@H]1[C@@H]2C(=O)N1CCCCCCC1 | 0.493 | 0.107 | 0.0829 | 0.61 | 1.1 | 0.382 | 1.29 | -0.639 (inactive) | 0.497 | -0.972 | 1.57 | 1.31 (inactive) | 1.59 (inactive) | 3.07 (inactive) | 2.9 | 0.0735 (inactive) | -0.573 | 0.766 | 1.05 | 0.0961
CC(C)[Si](C#C[Si](C(C)C)(C(C)C)C(C)C)(O[C@H](C)c1cn([C@H](CO)Cc2ccccc2)nn1)C(C)C | -0.311 | 0.585 | -0.116 | 0.215 | 0.203 | 0.183 | 0.432 | -1.06 (inactive) | 0.513 | -0.111 | 0.857 | -0.653 (inactive) | -0.644 (inactive) | -0.356 (inactive) | 1.76 | 1.51 (inactive) | -0.0961 | -0.0066 | 0.407 | -0.133
O=C1OCC=C[C@H]2OC34C=CCN(Cc5ccccc5)C(=O)[C@H]3N(CCCCCCO)C(=O)[C@@H]4[C@@H]12 (stereo not given in full) | 0.329 | -0.443 | -0.191 | -0.0166 | -0.812 | 0.273 | 1.12 | -0.843 (inactive) | -0.474 | -0.249 | -0.325 | -0.997 (inactive) | 0.0262 (inactive) | -1.53 (inactive) | 1.76 | 2.11 (inactive) | 0.0124 | -0.742 | -0.153 | -0.159
CC=CC(O)C1C=CC2C(=O)N(c3ccccc3)C(=O)C2N1Nc1ccccc1F (stereo not given) | 0.968 | 0.0233 | 0.384 | 0.547 | 0.264 | 0.82 | 1.36 | 0.584 (inactive) | 1.07 | 0.0001 | 0.841 | -0.0071 (inactive) | 1.4 (inactive) | 0.741 (inactive) | 3.08 | -0.463 (inactive) | 0.535 | -0.592 | -0.411 | 0.312
CO[C@H]1O[C@H](CO)[C@@H](OC(=O)Nc2ccccc2-c2ccccc2)[C@H](OC(=O)Nc2ccc3c(c2)OCO3)[C@H]1OC(=O)Nc1ccc2c(c1)OCO2 | -0.0811 | 0.866 | 0.0555 | 0.937 | 1.47 | 1.72 | 1.35 | 4.93 (inactive) | 0.601 | -0.0618 | 1.53 | 1.86 (inactive) | 1.35 (inactive) | 7.32 (inactive) | 3.25 | 2 (inactive) | 0.132 | 0.852 | 1.12 | 0.0115
COc1ccc(C#Cc2ccc3c(c2)[C@]2(C(=O)N3)[C@H](c3ccc(O)cc3)N3[C@H](c4ccccc4)[C@H](c4ccccc4)OC(=O)[C@H]3[C@@H]2C(=O)O)cc1 | -0.789 | 0.413 | -0.161 | 0.831 | 0.761 | 0.555 | 1.13 | -0.471 (inactive) | -0.541 | -1.08 | 0.525 | 1.11 (inactive) | -1.18 (inactive) | 0.0572 (inactive) | 3.12 | 1.43 (inactive) | -0.383 | -0.28 | -0.17 | -0.0507
C=C(CCCC)/C(=C/C[C@@H](OC(=O)c1ccncc1)c1ccccc1OCCO)c1cnc2ccccc2c1 | -0.5 | 0.517 | 0.165 | 1.17 | 1.33 | 0.611 | 1.04 | -1.53 (inactive) | 0.574 | 0.469 | 1.55 | -0.868 (inactive) | -1.2 (inactive) | 1.65 (inactive) | 1.26 | 0.514 (inactive) | -0.127 | 1.9 | 1.05 | -0.0028
OCCCC1=CC(c2ccc(CN3CCCC3)cc2)N(Cc2sc3ccccc3c2Cl)CC1 (stereo not given) | 1.46 | 0.41 | -0.221 | 0.828 | 0.72 | 0.65 | 1.27 | -0.475 (inactive) | 0.0562 | 0.535 | 1.2 | -0.72 (inactive) | -14.3 (active) | -0.628 (inactive) | 1.22 | -0.271 (inactive) | 0.0998 | 0.895 | 0.686 | 0.148
